This note sets out measurements from PubChem BioAssay (NCATS).

For assay [1], the system named is PC49. The assay is described as follows: qHTS profiling for inhibitors of Plasmodium falciparum proliferation (AID 504749). Conditions: P. falciparum in erythrocytes, SYBR Green DNA, 72 h; series mostly up to 28.7 µM. The essentials: (§1)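 Each compound contacts P. falciparum-infected red blood cells for 72 h at 37 C; lysis buffer (Tris, EDTA, saponin, Triton X, SYBR Green I) is added and fluorescence measured next morning; values normalized to controls.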

Assay [2] deals with SC27B. Described as above. The following applies: P. falciparum in erythrocytes, SYBR Green DNA, 72 h; series mostly up to 28.7 µM. The essentials: as §1
The subject of assay [3] is TAB109. The description is as above. Conditions: P. falciparum in erythrocytes, SYBR Green DNA, 72 h; series mostly up to 28.7 µM. The gist of the method: as §1
Assay [4] deals with TAB113. The assay is described as above. The following applies: P. falciparum in erythrocytes, SYBR Green DNA, 72 h; series mostly up to 28.7 µM. The essentials: as §1
Assay [5] has as its system TAB165. The description is as above. Conditions: P. falciparum in erythrocytes, SYBR Green DNA, 72 h; series mostly up to 28.7 µM. The essentials:
as §1

Assay [6] has as its system W2. The assay is described as above. Conditions: P. falciparum in erythrocytes, SYBR Green DNA, 72 h; series mostly up to 28.7 µM. The gist of the method: as §1
Assay [7] has as its system CRL-7250. Nature of the assay: Cytotoxic Profiling of Annotated Libraries Using Quantitative High-Throughput Screening (AID 1296008). On max response: on the % scale 0 is the no-effect control and ±100 the full control effect. Conditions: Five cell lines viability, CellTiter-Glo ATP luminescence, 48-72 h; max response: stronger effect = lower value. The gist of the method:
(§2)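 Cells exposed to compounds for 48 or 72 hr at 37 degrees Celsius. Viability read as ATP-coupled luminescence with CellTiter-Glo after 10 min at room temperature.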

Assay [8] deals with HEK293. Described as above. Conditions: Five cell lines viability, CellTiter-Glo ATP luminescence, 48-72 h; max response: stronger effect = lower value. The gist of the method: as §2
Background: In ATP-based viability assays light output follows the ATP content of the culture.

The subject of assay [9] is HaCat. Described as above. Conditions: Five cell lines viability, CellTiter-Glo ATP luminescence, 48-72 h; max response: stronger effect = lower value. The gist of the method: as §2
For assay [10], the system named is KB-3-1. The assay is described as above. Conditions: Five cell lines viability, CellTiter-Glo ATP luminescence, 48-72 h; max response: stronger effect = lower value. The essentials: as §2

Values joined by “and” are separate entries in the source; they are usually repeats but may differ in a detail not shown here. Identical values can stand only once. Inconclusive results are not listed. A number with no mark means an inactive call. Active and inactive are the calls of the source. The call rests on the fitted dose curve; in most records, active means well fitted inhibition curve with a large enough effect; inconclusive means small, poorly fitted or top-dose-only effect; inactive means flat fitted curve, though single readings scatter. Where a SMILES comes first, the peptide text is derived from it. [ ]: non-standard residue; d: D form. pGlu = O=C1CC[C@@H](C(=O)O)N1; Thz = O=C(O)[C@@H]1CSCN1
Further: nearly all actives have a fitted effect of over 60% in size.
Potency means the concentration at half of the fitted maximal effect.

For `CCCCCCCCCCCCCCCC(=O)OC(C)C`, the Potency result in assay [1], in assay [2], in [3], in assay [4], in [5] and in assay [6] was “inactive” in each case. Besides, the max response in [7] is 3.48%; in assay [8], -10.5%; in [9] it was -20.5%; in assay [10], 12.9%.
Take `O=C(/C=C/c1ccccc1)NCCO`: the Potency entry in [1], in assay [2], in [3], in [4], in assay [5] and in [6] was “inactive” each time. The call in [7] was inactive. Besides, the max response was -1.9% in assay [8], -18% in assay [9] and 9.29% in assay [10].
As for `Cc1ccc(C(=O)c2ccc(CC(=O)O)n2C)cc1`, the Potency result in [1], in assay [2], in assay [3], in assay [4], in assay [5] and in assay [6] was “inactive” throughout. Besides, the max response in assay [7] is -1.54%; in assay [8], -2.23%; in [9], 2.78%; in assay [10], -6.96%.
As to `O=c1[nH]c2ccccc2n1CCCN1CCN(C(c2ccccc2)c2ccccc2)CC1`, the Potency is 6.75 µM (active) in [6] and 16.8 µM (active) in [8]. Besides, the max response in [7] is -27.4%; in [9] it was -21.6%; in assay [10] it was 18.6%.
Regarding `CCOC(=O)c1ccccc1O`, the Potency result in assay [1], in [2], in assay [3], in assay [4], in assay [5] and in assay [6] was “inactive” in each case. In addition, the max response in assay [7] was 3.39%; in assay [9], -10.3%. Further, the outcome in [8] was inactive.
Take `O=C(CCN1CCN(CCO)CC1)N1c2ccccc2Sc2ccc(C(F)(F)F)cc21`: the Potency result in [2] and in [4] was “inactive” each time. Moreover, the Potency in assay [6] was 7.57 µM (active). The max response in assay [7] is -6.26%; in [8], -1.82%; in [9], -4.28%; in assay [10], -4.21%.
On to `CN1[C@@H]2CC[C@H]1CC(OC(=O)C(CO)c1ccccc1)C2` (some centres not stated), for which the Potency entry in assay [1], in assay [2], in assay [3], in assay [4], in [5] and in assay [6] was “inactive” in each case. The max response was -9.68% in assay [7], 2.75% in assay [8] and -9.85% in assay [9].
For `CCCCCCCCCCCC(=O)[O][Sn]([CH2]CCC)([CH2]CCC)[O]C(=O)CCCCCCCCCCC`, the Potency result in assay [1], in assay [2], in assay [3], in assay [4], in [5] and in assay [6] was “inactive” throughout. Moreover, the max response is -26.6% in assay [7], -9.3% in assay [8] and -5.63% in [10]. For the same compound, in assay [9], the result was inactive.
Consider `O=C(O)Cc1ccc(-c2ccccc2)cc1`, for which the Potency entry in assay [1], in [2], in assay [3], in assay [4], in assay [5] and in assay [6] was “inactive” each time. The max response in [7] is -1.48%; in assay [8] it was -6.63%; in assay [9], -10.6%; in [10], -5.98%.
As to `O=C1CC[C@@H](C(=O)N2CSC[C@H]2C(=O)O)N1` ([pGlu]-[Thz]-OH), the Potency entry in assay [1], in assay [2], in [3], in assay [4], in assay [5] and in [6] was “inactive” in each case. Moreover, the figures for the max response in assay [7], in assay [8] and in assay [9] were -1.65%, -11.6% and 2.27%, respectively.
For the compound `O=C(Nc1ccc(C(=O)O)c(O)c1)c1ccccc1`, the Potency result in assay [1], in assay [2], in assay [3], in assay [4], in assay [5] and in assay [6] was “inactive” in each case. Besides, the result in assay [7], in [8] and in [9] was inactive. Also, the max response in [10] is -1.99%.
As for `c1ccc2sc(SSc3nc4ccccc4s3)nc2c1`, the Potency result in assay [1], in [2], in [3], in assay [4], in [5] and in [6] was “inactive” throughout. Further, the max response in [7] was 1.15%; in [8], 3.28%; in assay [9], -2.36%; in assay [10] it was 18.6%.
Take `CC1(C)S[C@@H]2[C@H](NC(=O)[C@H](N)c3ccc(O)cc3)C(=O)N2[C@H]1C(=O)O`: the max response in assay [7] was -12.2%; in assay [10], 11.9% and 8.22%. In assay [8], the call was inactive.
In the case of `COc1cc(CNC(=O)CCCC/C=C/C(C)C)ccc1O`, the Potency result in assay [1], in [2], in [3], in assay [4], in assay [5] and in assay [6] was “inactive” throughout. The max response in assay [7] was 3.92%; in assay [8], -1.55%.
As to `O=C(O)Cc1cccc(-c2cc(CCCCCCc3ccc(O[C@H]4O[C@H](CO)[C@@H](O)[C@H](O)[C@@H]4O)c(-c4cccc(CC(=O)O)c4)c3)ccc2O[C@H]2O[C@H](CO)[C@@H](O)[C@H](O)[C@@H]2O)c1`, the max response is 1.99% in [8] and -11.5% in [9]. Besides, the compound was classed as inactive in assay [10].
`O=Cc1ccc(O)c(O)c1O`: in [8], the Potency was 26.6 µM (active). In assay [9], the compound was called inactive.
For `CCCOC(=O)c1ccc(O)cc1`, the Potency entry in [1], in assay [2], in [3], in assay [4], in [5] and in assay [6] was “inactive” throughout. In addition, the max response in assay [7] was 4.61%; in assay [8], -6.34%; in [10], -6.63% and -13.7%.
As to `COc1cc(NC(C)CCCN)c2ncccc2c1` (configuration not stated), the results for the max response in assay [7] and in assay [10] were 4.62% and 20.7%, respectively. Further, the compound was called inactive in [9].
